According to ChEMBL document CHEMBL3988442, “University of Dundee, Small-Polar-MMV Screening Library” (2021):
For some of these results: Results with a measured potency or affinity are listed apart.

How the values were obtained:
Design in all cases: scale not given: direction of the effect not stated beside the values
[1] = biological target: Protein translocase subunit SecA (Escherichia coli (strain K12)) (UniProt P10408); assay: Assay to Identify E. coli SecA ATPase Inhibitors; type: functional; conditions: 30 µM
[2] = biological target: T1, Ubiquitin-activating enzyme e1, putative (Leishmania donovani (strain BPK282A1)) (UniProt E9BSI1); assay: Leishmania donovani Ubiquitin Activating Enzyme (LdE1); type: functional; conditions: 30 µM
T1 sequence (whole entry): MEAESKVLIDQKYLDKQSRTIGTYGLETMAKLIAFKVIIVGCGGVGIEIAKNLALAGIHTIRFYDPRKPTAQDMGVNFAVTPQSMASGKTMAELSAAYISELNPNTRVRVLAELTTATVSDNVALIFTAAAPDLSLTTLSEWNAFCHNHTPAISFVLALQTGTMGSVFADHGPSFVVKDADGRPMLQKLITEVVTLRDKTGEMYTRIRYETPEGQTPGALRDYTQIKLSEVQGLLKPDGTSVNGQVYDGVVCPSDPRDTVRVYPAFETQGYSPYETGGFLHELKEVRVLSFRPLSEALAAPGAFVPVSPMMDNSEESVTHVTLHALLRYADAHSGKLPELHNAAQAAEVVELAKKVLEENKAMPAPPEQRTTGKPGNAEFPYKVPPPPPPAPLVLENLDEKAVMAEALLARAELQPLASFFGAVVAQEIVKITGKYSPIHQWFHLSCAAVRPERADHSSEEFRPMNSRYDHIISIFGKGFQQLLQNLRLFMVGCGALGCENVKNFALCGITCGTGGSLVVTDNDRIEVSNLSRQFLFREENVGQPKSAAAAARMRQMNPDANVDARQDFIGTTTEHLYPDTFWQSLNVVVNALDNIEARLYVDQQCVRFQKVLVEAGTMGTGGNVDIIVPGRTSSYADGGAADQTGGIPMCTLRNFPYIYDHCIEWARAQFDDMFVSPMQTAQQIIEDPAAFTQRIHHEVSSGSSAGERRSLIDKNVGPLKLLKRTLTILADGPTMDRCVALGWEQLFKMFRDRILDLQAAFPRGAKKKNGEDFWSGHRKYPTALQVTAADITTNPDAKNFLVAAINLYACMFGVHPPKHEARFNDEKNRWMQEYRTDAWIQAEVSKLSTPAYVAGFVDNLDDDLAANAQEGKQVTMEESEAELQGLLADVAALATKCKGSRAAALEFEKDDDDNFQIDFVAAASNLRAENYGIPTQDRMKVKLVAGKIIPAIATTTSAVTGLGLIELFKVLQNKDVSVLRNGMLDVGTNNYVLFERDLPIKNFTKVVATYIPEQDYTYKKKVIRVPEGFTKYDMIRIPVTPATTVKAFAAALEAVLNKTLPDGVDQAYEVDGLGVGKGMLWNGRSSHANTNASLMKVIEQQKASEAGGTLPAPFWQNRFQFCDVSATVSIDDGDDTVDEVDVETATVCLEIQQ

[3] = biological target: AMP-activated protein kinase, AMPK (Homo sapiens) (UniProt P54646+O43741+P54619+Q9UGJ0+Q9Y478+Q13131+Q9UGI9); assay: AMP-dependent Kinase enzyme assay. An in vitro enzyme assay that detects ADP turnover that is directly proportional to AMPK activity. This uses naive AMPK that is activated during the assay with MK-8722; type: functional; conditions: 30 µM
[4] = biological target: Sialic acid-binding Ig-like lectin 9 (Homo sapiens) (UniProt Q9Y336); assay: Hs-Siglec9 ALPHAscreen SOP 20170721; conditions: 10 µM
[5] = tested on: Trypanosoma cruzi; assay: Trypanosoma cruzi phosphomannomutase and mannose-1-phosphate guanylyltransferase assay; type: functional; conditions: 10 µM
[6] = biological target: T2, Arginase-2, mitochondrial (Homo sapiens) (UniProt P78540); assay: in vitro enzyme assay to detect the production of urea directly proportional to the activity of Arginase II; type: functional; conditions: 33.3 µM; also: in the data most compounds retested in dose-response had high values
T2 sequence (whole entry): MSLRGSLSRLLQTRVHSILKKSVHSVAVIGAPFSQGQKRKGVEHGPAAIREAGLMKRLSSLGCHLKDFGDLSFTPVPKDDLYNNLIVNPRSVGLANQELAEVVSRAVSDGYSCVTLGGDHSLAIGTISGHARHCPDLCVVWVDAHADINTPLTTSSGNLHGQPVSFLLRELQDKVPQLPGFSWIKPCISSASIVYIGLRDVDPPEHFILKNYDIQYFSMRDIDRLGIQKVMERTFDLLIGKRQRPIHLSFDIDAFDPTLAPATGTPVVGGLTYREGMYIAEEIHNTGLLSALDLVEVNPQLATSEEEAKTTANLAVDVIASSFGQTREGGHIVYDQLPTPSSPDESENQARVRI

[7] = biological target: T3, Proteasome subunit beta (Trypanosoma cruzi) (UniProt O96673); assay: Trypanosoma cruzi proteasome chymotrypsin-like activity (TcProtChymo) assay.; also: in the data most compounds retested in dose-response had high values; type: functional; conditions: 9.37 µM
T3 sequence (whole entry): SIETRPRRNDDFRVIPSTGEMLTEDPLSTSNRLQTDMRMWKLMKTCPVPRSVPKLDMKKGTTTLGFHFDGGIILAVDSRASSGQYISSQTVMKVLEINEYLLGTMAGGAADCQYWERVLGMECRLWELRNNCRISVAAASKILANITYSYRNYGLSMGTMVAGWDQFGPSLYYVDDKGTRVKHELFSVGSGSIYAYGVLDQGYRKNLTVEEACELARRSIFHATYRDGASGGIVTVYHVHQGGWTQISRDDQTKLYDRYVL

[8] = species: Homo sapiens; assay: To identify inhibition of the IFN signalling (Jak-Stat) pathway via expression of an eGFP reporter gene under the control of an IFN-stimulated response element (ISRE) containing MxA promoter.; type: functional; conditions: 30 µM
[9] = biological target: T4, Tyrosyl-tRNA synthetase, putative (Trypanosoma cruzi (strain CL Brener)) (UniProt Q4DSP6); assay: Trypanosoma cruzi tyrosyl tRNA synthetase (TcYRS) _High Tyrosine SOP; type: functional; conditions: 30 µM; also: in the data most compounds retested in dose-response had high values
T4 sequence (whole entry): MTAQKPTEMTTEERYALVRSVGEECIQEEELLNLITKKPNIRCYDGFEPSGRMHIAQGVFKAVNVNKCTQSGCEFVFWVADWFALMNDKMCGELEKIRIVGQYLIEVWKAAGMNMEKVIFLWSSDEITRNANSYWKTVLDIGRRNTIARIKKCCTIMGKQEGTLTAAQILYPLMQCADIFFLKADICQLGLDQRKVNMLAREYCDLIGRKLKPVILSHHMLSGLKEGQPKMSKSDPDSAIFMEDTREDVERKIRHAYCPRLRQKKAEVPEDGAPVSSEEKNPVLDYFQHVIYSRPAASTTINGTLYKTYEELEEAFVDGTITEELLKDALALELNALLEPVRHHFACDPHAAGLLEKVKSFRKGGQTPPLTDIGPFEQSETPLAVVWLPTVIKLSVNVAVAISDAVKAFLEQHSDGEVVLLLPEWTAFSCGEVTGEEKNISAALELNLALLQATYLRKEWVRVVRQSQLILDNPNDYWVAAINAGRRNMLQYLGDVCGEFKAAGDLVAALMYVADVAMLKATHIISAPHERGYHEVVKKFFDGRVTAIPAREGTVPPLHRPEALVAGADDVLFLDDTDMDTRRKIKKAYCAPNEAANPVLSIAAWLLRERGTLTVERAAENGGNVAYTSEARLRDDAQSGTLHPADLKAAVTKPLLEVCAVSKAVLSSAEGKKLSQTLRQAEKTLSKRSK

[10] = biological target: T4, Tyrosyl-tRNA synthetase, putative (Trypanosoma cruzi (strain CL Brener)); assay: Trypanosoma cruzi tyrosyl tRNA synthetase (TcYRS) SOP; type: functional; conditions: 30 µM
[11] = biological target: Chromo domain-containing protein 1 (Saccharomyces cerevisiae (strain ATCC 204508 / S288c) (Baker's yeast)) (UniProt P32657); assay: ScCHD-1 Enzyme Inhibition Assay; type: functional; conditions: 30 µM; also: in the data most compounds retested in dose-response had high values
Chain of Chromo domain-containing protein 1 (Saccharomyces cerevisiae (strain ATCC 204508 / S288c) (Baker's yeast)) (P32657 whole entry, the tested form may be a part): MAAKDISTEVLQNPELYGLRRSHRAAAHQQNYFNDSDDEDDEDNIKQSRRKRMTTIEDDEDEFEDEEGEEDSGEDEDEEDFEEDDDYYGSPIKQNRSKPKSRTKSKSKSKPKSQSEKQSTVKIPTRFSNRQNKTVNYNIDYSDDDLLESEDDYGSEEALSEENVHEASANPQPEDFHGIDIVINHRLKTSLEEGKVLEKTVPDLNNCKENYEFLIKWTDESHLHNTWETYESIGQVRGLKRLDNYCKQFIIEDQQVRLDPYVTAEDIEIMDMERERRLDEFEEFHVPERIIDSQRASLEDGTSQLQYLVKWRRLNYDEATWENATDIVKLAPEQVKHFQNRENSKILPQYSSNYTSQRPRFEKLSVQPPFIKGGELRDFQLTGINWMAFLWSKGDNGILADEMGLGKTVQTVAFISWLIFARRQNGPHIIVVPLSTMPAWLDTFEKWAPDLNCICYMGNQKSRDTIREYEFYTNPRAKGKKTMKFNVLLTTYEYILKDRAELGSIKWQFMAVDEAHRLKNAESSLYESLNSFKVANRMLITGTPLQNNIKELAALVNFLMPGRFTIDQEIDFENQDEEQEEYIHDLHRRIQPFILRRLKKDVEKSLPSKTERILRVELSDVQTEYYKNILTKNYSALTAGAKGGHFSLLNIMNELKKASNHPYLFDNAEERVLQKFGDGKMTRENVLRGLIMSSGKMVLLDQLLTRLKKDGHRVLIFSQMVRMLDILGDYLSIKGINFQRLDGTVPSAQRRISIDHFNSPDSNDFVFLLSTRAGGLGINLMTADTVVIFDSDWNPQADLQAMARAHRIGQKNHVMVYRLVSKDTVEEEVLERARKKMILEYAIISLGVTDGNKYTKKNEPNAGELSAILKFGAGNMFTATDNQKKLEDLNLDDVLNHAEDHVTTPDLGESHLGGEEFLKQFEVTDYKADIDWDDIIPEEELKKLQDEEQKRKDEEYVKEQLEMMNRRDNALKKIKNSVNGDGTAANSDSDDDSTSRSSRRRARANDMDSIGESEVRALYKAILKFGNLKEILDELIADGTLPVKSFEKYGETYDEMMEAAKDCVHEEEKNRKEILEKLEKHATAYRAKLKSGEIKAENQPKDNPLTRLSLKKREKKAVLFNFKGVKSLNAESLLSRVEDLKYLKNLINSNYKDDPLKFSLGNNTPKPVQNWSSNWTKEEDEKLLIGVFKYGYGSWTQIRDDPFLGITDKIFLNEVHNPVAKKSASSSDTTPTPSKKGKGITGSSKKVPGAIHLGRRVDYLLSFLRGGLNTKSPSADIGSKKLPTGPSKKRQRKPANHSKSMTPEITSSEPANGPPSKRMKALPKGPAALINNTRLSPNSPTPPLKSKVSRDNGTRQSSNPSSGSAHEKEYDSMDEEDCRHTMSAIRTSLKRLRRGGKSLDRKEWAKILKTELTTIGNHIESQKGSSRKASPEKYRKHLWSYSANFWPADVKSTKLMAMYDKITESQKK

Chain of Protein translocase subunit SecA (Escherichia coli (strain K12)) (P10408 whole entry): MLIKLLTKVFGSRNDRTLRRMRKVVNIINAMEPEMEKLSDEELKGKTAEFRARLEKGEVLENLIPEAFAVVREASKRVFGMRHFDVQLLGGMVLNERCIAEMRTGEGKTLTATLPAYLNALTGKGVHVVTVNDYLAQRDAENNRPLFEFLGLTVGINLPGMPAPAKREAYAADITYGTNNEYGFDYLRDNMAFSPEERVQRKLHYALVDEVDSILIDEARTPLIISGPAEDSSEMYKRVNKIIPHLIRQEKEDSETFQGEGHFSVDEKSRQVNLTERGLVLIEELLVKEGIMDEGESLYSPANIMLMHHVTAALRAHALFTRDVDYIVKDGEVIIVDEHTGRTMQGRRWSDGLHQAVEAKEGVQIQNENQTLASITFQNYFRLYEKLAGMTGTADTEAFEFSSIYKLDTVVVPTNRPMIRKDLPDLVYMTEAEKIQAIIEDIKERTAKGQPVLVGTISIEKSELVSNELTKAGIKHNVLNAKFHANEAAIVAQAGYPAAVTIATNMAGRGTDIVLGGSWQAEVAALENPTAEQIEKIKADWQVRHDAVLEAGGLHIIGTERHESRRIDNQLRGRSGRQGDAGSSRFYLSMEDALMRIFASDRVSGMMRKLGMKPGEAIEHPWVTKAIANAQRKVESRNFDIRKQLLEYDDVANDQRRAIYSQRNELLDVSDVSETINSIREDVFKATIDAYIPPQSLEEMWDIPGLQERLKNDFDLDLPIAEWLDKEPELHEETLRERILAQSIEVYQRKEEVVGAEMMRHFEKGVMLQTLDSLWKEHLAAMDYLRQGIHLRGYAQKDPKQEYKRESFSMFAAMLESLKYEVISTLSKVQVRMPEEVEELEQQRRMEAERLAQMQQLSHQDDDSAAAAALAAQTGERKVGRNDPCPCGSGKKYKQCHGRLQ
Chain of Sialic acid-binding Ig-like lectin 9 (Homo sapiens) (Q9Y336 whole entry): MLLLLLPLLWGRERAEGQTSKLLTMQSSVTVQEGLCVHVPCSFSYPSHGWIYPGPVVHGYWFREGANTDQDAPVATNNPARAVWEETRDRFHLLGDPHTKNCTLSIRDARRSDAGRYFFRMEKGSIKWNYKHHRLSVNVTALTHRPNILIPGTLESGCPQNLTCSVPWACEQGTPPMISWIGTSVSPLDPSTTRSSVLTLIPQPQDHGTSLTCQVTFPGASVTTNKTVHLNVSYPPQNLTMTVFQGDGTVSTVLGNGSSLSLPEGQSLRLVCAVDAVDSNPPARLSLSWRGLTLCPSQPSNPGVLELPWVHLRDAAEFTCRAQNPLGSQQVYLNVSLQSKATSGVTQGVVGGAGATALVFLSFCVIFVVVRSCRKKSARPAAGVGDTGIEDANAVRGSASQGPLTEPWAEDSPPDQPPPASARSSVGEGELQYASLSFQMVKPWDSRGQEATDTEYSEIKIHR

Structure (SMILES) | Percent Effect [1] [%] | Percent Effect [2] [%] | Percent Effect [3] [%] | Percent Effect [4] [%] | Percent Effect [5] [%] | Percent Effect [6] [%] | Percent Effect [7] [%] | Percent Effect [8] [%] | Percent Effect [9] [%] | Percent Effect [10] [%] | Percent Effect [11] [%]
CC(O)CN(CC(=O)NC(=O)NCC(F)(F)F)c1ccccc1 (stereo not drawn) | -4.64 | 7.79 | 6 | 6.31 | -3.82 | 1.9 | 7.36 | 17.3 | 0 | 11.8 | -9.73
COc1cc(N2C[C@@H]3COC[C@]3(COCc3cccc(C)n3)C2)ncn1 | -0.6 | 2.7 | 3.71 | 5.38 | 4.79 | 0.955 | 17.7 | 27.6 | 1.08 | 2.56 | 2.03
O=C1CC(c2cccs2)c2cnn(C3CCCC3)c2N1 (stereo not drawn) | -5.95 | -5.33 | 6.01 | -6.09 | -6.13 | -4.69 | 6.97 | 10.9 | -2.73 | -6.17 | 1.62
COCCCn1c(CN2CCCC(O)C2)cnc1S(=O)(=O)C1CCCC1 (stereo not drawn) | -5.06 | 10.4 | -2.5 | 10.5 | 4.62 | -85.5 | 3.99 | -9.18 | 3.23 | 11.1 | -11
Cc1cccc(S(=O)(=O)NCC(C)N2CCN(C)CC2)c1Cl (stereo not drawn) | -5.19 | 2.6 | -2.53 | -0.382 | -0.492 | -2.76 | 2.83 | 7.45 | 0 | 3.7 | 0.187
O=C(COc1cccc2c1CCC2=O)NCc1ccccc1F | -2.77 | 13.2 | 2.6 | -2.18 | 4.58 | 11.8 | 9.49 | 11 | 3.19 | 10.4 | -2.42
NC(=O)C1CCN(C(=O)NCc2ccccc2Cn2cncn2)CC1 | -3.59 | 5.41 | 4.01 | 0.839 | -3.86 | 0 | 10.2 | 1.83 | 2.65 | 7.32 | -1.94
CC(C)c1ncncc1C(=O)N1CCN(Cc2cscn2)CC1 | -12.5 | 13.5 | -16 | 21.4 | 10.7 | 2.03 | 5.03 | 5.44 | 6.93 | 23.2 | -8.1
